Experimental data reported in PubChem BioAssay (NCATS).
Values joined by “and” are separate entries in the source; they are usually repeats but may differ in a detail not shown here. Equal values may be shown once. Inconclusive results are not listed. The source holds several records for some structures; these can differ, active in one and inactive in another. Active and inactive are the calls of the source. Unless noted, the call rests on the fitted dose curve; in most records, active means well fitted curve in the direction sought with a large enough effect; inconclusive means small, poorly fitted or top-dose-only effect, or another doubt; inactive means no such curve, though single readings can be large; an effect the other way counts as inactive or inconclusive.

Legend:
[1] = qHTS assay for measurement of the activity of small molecule inhibitors on Zika virus induced Caspase-3 activity in human astrocytoma cells (AID 1224859)
Method in brief: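 Luminescent caspase-3/7 read-out (30 min reagent, room temperature) in human SNB-19 cells infected 6 h with ZIKV (2 FFU/cell) after 1 h compound pre-incubation; Data were normalised to uninfected and infected wells.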

[2] = qHTS Screen of the MIPE 4.0 Collection Against Ewings Sarcoma (RDES) (AID 1259252); further: nearly all actives have a fitted effect of over 35% in size; further: potency means the concentration at half of the fitted maximal effect
Method in brief: (§1)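 After a 4 h attachment period in RPMI/5% FBS, cells were pin-dosed with test compounds; DMSO served as negative and 9.2 uM bortezomib (final) as positive control. Luminescent CellTiter-Glo signal at 48 h defined viability.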

[3] = qHTS Screen of the MIPE 4.0 Collection Against Ewings Sarcoma (TC71) (AID 1259253); further: nearly all actives have a fitted effect of over 40% in size; further: potency means the concentration at half of the fitted maximal effect
Method in brief: as §1

[4] = qHTS Screen of the MIPE 4.0 Collection Against Ewings Sarcoma (EW8) (AID 1259255); further: nearly all actives have a fitted effect of over 35% in size; further: potency means the concentration at half of the fitted maximal effect
Method in brief: as §1

[5] = qHTS Screen of the MIPE 4.0 Collection Against Ewings Sarcoma (TC32) (AID 1259256); further: nearly all actives have a fitted effect of over 45% in size; further: potency means the concentration at half of the fitted maximal effect
Method in brief: as §1

[6] = P-glycoprotein substrates identified in KB-8-5-11 adenocarcinoma cell line, qHTS therapeutic library screen (AID 1346987); further: nearly all actives have a fitted effect of over 65% in size; further: potency means the concentration at half of the fitted maximal effect
Method in brief: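 Human cervical adenocarcinoma KB-8-5-11 cells, selected in colchicine to over-express P-gp and assayed without it, were exposed for 72 h to titrated compounds. An ATP-based luminescent viability signal gave AC50.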

[7] = NS1 protein of Zika virus - qHTS assay to identify small molecule inhibitors in human HEK 293 cells (AID 1347053); further: nearly all actives have a fitted effect of over 55% in size; further: potency means the concentration at half of the fitted maximal effect
Method in brief: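 In this cell-based screen, HEK 293 cultures received compound for one hour before Zika MR766 at MOI = 0.5. NS1 was quantified 24 hours later by TR-FRET, normalized to virus-free wells and infected wells.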

[8] = qHTS of pediatric cancer cell lines to identify multiple opportunities for drug repurposing: Primary screen for TC32 cells (AID 1347089); further: nearly all actives have a fitted effect of over 60% in size
Method in brief: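 A viability screen of TC32 cells was run over 48 h, with primary MIPE doses spanning 0.78 nM–46 µM and NPC doses 0.59 nM–46 µM. ATP luminescence (CellTiter-Glo) served as the read-out.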

[9] = qHTS of pediatric cancer cell lines to identify multiple opportunities for drug repurposing: Primary screen for DAOY cells (AID 1347090); further: nearly all actives have a fitted effect of over 55% in size; further: potency means the concentration at half of the fitted maximal effect
Method in brief: (§2)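 Cell viability, CellTiter-Glo luminescence; 500-1,000 cells/well, 8- or 11-point titration, 48 h compound exposure at 37 degrees C, 5% CO2. Controls: DMSO neutral, bortezomib 2.3 µM final as positive.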

[10] = qHTS of pediatric cancer cell lines to identify multiple opportunities for drug repurposing: Primary screen for SJ-GBM2 cells (AID 1347091); further: potency means the concentration at half of the fitted maximal effect
Method in brief: as §2

[11] = P-glycoprotein substrates identified in KB-3-1 adenocarcinoma cell line, qHTS therapeutic library screen (AID 1346986); further: nearly all actives have a fitted effect of over 60% in size;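 further: potency means the concentration at half of the fitted maximal effect; potency is for cytotoxicity meaning loss of cell viability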
Method in brief: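 Dose-response cytotoxicity, KB-3-1 vs P-gp-high KB-8-5-11, no colchicine in assay medium. Read: CellTiter-Glo at 72 h.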

[12] = molecular target: Atrial natriuretic peptide receptor 1 (Homo sapiens) (UniProt P16066); assay: Natriuretic polypeptide receptor (hNpr1) antagonism - Pilot screen (AID 1347049; calls by dose curve;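 further: HEK293 cells with hNpr1 and GloSensor cGMP luciferase stimulated by 0.1 nM hNppA; agonist-evoked cGMP luminescence read 20 min after hNppA addition; series mostly up to about 58 µM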)
Atrial natriuretic peptide receptor 1 (Homo sapiens), sequence (P16066 whole entry, looked up): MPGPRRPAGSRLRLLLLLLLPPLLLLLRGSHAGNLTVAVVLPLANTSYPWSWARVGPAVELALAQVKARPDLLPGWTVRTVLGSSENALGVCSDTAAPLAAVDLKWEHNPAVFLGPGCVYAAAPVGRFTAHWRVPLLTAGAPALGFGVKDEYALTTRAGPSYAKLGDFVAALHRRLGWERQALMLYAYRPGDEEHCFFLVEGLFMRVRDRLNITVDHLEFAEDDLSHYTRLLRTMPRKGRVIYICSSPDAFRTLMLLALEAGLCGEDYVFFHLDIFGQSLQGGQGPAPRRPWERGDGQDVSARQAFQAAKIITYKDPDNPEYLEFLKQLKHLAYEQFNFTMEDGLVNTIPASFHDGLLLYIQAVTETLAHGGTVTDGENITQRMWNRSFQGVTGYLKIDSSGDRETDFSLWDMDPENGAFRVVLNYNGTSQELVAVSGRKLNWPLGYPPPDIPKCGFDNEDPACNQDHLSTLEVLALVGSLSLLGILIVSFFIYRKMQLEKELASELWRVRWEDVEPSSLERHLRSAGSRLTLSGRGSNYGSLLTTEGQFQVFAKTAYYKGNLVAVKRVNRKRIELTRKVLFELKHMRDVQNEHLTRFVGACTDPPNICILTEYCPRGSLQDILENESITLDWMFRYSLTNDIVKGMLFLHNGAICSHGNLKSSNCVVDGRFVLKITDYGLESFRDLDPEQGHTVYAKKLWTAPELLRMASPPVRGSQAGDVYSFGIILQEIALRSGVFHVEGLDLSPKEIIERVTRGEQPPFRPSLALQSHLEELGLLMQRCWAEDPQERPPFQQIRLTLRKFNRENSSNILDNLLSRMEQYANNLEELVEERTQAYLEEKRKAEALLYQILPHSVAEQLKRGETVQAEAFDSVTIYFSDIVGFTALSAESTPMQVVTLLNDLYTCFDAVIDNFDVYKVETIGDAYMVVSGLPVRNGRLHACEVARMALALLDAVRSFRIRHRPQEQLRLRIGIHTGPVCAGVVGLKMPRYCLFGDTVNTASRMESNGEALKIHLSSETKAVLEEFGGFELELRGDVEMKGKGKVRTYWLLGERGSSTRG
Method in brief: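 Receptor antagonism read as cGMP-dependent luminescence in hNpr1/pGS-40F HEK293 cells: pre-read after 30 min compound exposure, post-read 20 min after hNppA agonist at 0.1 nM final, all at room temperature, protected from light; A-71915 titration as control.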

[13] = molecular target: Atrial natriuretic peptide receptor 2 (Homo sapiens) (UniProt P20594); assay: Natriuretic polypeptide receptor (hNpr2) antagonism - Pilot subtype selectivity assay (AID 1347050; calls by dose curve)
Atrial natriuretic peptide receptor 2 (Homo sapiens), sequence (P20594 whole entry, looked up): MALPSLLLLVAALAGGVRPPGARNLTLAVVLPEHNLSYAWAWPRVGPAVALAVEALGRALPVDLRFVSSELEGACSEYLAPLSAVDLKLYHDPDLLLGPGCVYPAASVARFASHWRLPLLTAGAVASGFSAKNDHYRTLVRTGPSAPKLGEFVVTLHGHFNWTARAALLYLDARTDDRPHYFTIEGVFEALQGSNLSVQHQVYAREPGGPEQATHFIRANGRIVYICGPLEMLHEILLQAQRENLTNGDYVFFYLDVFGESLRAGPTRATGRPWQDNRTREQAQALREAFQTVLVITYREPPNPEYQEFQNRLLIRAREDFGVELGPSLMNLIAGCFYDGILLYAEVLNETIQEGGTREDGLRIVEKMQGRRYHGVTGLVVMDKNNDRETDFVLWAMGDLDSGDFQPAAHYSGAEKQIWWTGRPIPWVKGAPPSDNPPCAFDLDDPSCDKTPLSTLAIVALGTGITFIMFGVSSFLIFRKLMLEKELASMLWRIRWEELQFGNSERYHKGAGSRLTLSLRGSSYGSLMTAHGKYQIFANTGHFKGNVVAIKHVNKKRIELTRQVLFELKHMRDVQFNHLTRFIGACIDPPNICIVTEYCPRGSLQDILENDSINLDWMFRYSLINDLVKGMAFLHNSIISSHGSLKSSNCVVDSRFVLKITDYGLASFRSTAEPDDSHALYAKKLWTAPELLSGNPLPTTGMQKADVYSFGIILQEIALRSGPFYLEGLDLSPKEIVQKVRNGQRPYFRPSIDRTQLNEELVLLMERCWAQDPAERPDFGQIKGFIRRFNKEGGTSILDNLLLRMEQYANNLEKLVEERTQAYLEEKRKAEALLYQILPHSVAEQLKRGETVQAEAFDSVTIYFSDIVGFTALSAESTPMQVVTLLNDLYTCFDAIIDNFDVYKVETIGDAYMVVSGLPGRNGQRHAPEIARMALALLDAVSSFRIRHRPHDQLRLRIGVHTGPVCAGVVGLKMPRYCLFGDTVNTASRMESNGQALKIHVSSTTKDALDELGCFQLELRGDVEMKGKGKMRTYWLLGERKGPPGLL
Method in brief: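 Antagonist mode: compounds (LOPAC1280, seven 1:5 dilutions) added 30 min before 1 nM hNppC stimulation of hNpr2-HEK293 cGMP-sensor cells; luminescence read before and 20 min after agonist at ambient temperature.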

[14] = molecular target: T1, Tyrosine-protein phosphatase non-receptor type substrate 1 (Homo sapiens) + Leukocyte surface antigen CD47 (Homo sapiens) (UniProt P78324+Q08722); assay: CD47-SIRPalpha protein protein interaction - Alpha assay qHTS validation (AID 1347059);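 further: bead proximity luminescence from CD47 binding SIRPalpha after compound preincubation with SIRPalpha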
T1 sequence (P78324 whole entry, looked up, the tested form may be a part): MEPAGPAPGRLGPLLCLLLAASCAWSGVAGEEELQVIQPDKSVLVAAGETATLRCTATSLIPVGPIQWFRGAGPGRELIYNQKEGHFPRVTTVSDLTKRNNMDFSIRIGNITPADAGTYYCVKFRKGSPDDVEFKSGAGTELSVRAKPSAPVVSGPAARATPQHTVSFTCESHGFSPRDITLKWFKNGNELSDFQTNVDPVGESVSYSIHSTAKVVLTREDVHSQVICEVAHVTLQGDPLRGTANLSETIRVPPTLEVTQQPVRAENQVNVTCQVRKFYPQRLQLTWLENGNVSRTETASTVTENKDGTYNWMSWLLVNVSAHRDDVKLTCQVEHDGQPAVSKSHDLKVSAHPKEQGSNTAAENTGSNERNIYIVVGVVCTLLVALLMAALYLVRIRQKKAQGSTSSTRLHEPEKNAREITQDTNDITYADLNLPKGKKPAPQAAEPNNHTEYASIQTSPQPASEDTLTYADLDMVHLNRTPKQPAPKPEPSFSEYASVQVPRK
T1 sequence (Q08722 whole entry, looked up, the tested form may be a part): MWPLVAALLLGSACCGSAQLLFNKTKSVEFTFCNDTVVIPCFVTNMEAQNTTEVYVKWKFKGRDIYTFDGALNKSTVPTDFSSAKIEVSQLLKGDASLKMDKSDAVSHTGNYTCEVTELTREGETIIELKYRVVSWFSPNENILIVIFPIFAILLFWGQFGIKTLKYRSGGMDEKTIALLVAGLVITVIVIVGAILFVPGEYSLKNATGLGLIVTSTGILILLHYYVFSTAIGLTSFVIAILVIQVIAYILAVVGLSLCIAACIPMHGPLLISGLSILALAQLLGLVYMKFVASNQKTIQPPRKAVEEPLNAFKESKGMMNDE
Method in brief: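 AlphaScreen signal between CD47-His (12.5 nM) and biotin-SIRPalpha (25 nM) soluble extracellular domains, bead-captured via Ni-NTA and streptavidin. Compounds, in 7-point titrations, met SIRPalpha 30 min before CD47; PBS pH 7.4 with 0.05% IGEPAL.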

[15] = molecular target: Parathyroid hormone/parathyroid hormone-related peptide receptor (Homo sapiens) (UniProt Q03431); assay: qHTS for PTHR1 Agonists: Optimization Screen against the NCGC LOPAC library (AID 1347079);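 further: GloSensor cAMP luminescence in HEK-293 GP2 cells expressing human PTHR1 with IBMX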
Parathyroid hormone/parathyroid hormone-related peptide receptor (Homo sapiens), sequence (Q03431 whole entry, looked up): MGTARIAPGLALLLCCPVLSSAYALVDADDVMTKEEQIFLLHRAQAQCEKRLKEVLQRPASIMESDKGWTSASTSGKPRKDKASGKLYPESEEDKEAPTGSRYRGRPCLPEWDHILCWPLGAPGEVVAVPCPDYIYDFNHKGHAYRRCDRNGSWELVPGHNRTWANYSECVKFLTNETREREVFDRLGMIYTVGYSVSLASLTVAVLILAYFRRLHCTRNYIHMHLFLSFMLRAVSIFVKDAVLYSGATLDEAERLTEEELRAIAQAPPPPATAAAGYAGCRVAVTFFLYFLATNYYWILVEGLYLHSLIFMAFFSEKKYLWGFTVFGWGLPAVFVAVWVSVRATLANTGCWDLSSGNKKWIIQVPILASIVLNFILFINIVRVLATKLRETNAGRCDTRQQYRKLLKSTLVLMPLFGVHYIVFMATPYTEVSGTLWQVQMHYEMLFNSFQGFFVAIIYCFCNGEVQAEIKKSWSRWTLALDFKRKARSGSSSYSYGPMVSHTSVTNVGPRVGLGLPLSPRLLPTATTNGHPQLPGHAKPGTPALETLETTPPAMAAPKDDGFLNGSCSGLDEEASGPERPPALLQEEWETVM
Method in brief: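 Signal increase flags agonism. GP2 cells, derived from HEK-293, express human PTHR1 and a GloSensor cAMP construct.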

[16] = Natriuretic polypeptide receptor (hNpr1) antagonism - Pilot counterscreen GloSensor control cell line (AID 1347045; calls by dose curve; further: potency means the concentration at half of the fitted maximal effect)
Method in brief: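 The SNP-driven cGMP luminescence signal (50 uM, 20 min, room temperature) was measured in GloSensor HEK293 control cells. Compounds were tested as a LOPAC titration series and preincubated for 30-50 min.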

[17] = molecular target: T1, Tyrosine-protein phosphatase non-receptor type substrate 1 (Homo sapiens) + Leukocyte surface antigen CD47 (Homo sapiens); assay: CD47-SIRPalpha protein protein interaction - LANCE assay qHTS validation (AID 1347057; active means well fitted curve in the direction sought with a large enough effect in the signal ratio, with a control signal flat, not every such curve was filed as active; the % refers to the signal ratio; further: series mostly up to about 38 µM)
Method in brief: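 Inhibition of soluble CD47/SIRPalpha ectodomain association by titrated compounds, measured as 665/615 nm time-resolved FRET ratio after sequential 30 min room-temperature incubations.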

Measured: Potency

CN(C)c1cc(NC(=O)CNC(C)(C)C)c(O)c2c1C[C@@H]1C[C@H]3[C@H](N(C)C)C(=O)C(C(N)=O)=C(O)[C@@]3(O)C(=O)C1=C2O
not listed: [11] | [12] | [13] | [14] | [15] | [16] | [17]
inactive: all other assays above

CC(C)OC(=O)CCCC=CC[C@@H]1[C@H](C=C[C@@H](O)COc2cccc(C(F)(F)F)c2)[C@H](O)C[C@@H]1O
inactive: [1] | [2] | [5] | [8]
active: [3] 16.6 µM | [10] 23.5 µM

C[C@@H]1CCN(C(=O)CC#N)C[C@H]1N(C)c1ncnc2[nH]ccc12
inactive: [1] | [2] | [3] | [4] | [5] | [6] | [7] | [8] | [10]

Cc1nc(N)sc1-c1ccnc(Nc2ccc(N3CCOCC3)cc2)n1
active: [2] 18.7 µM | [3] 14.8 µM | [4] 0.833 µM | [5] 16.6 µM | [11] 1.46 µM | [6] 5.26 µM and 1.16 µM | [9] 18.7 µM | [10] 2.35 µM
inactive: [1]

CC(=Cc1ccccc1)C=C1SC(=S)N(CC(=O)O)C1=O
not listed: [11] | [12] | [13] | [14] | [15] | [16] | [17]
inactive: all other assays above

Clc1ccc(C(c2ccc(Cl)cc2)n2cc[n+](CC(OCc3ccc(Cl)cc3Cl)c3ccc(Cl)cc3Cl)c2)cc1 (stereo not drawn)
active: [2] 16.6 µM | [3] 20.9 µM | [4] 23.5 µM | [5] 20.9 µM | [7] 11.8 µM | [9] 23.5 µM | [10] 23.5 µM
inactive: [1] | [12] | [13] | [14] | [15] | [8]

Cc1c(O)cccc1C(=O)N[C@@H](CSc1ccccc1)[C@H](O)CN1C[C@H]2CCCC[C@@H]2C[C@@H]1C(=O)NC(C)(C)C
inactive: [1] | [8]
active: [3] 20.9 µM | [4] 23.5 µM | [10] 18.7 µM

C[C@H]1[C@H](NC(=O)C(=NOC(C)(C)C(=O)O)c2csc(N)n2)C(=O)N1S(=O)(=O)O
inactive: [1] | [3] | [4] | [7] | [8] | [9] | [10]

CC1(C)CCC2=C(O1)c1ccccc1C(=O)C2=O
active: [2] 26.4 µM | [3] 26.4 µM | [4] 23.5 µM | [16] 14.7 µM
not listed: [5] | [9] | [10] | [11] | [13]
inactive: all other assays above

Nc1nc(F)nc2c1ncn2[C@@H]1O[C@H](COP(=O)(O)O)[C@@H](O)[C@H]1O
active: [2] 11.8 µM | [3] 14.8 µM | [4] 14.8 µM | [5] 16.6 µM | [9] 4.69 µM | [10] 0.662 µM
inactive: [1] | [11] | [6] | [7]

Nc1ncnc2c1ncn2[C@@H]1O[C@@H](CO)[C@H](O)[C@H]1O
not listed: [12] | [13] | [14] | [15] | [16] | [17]
inactive: all other assays above

Cc1ccccc1C(C(=O)NC1CCCCC1)N(C(=O)Cn1ccnc1C)c1cccc(F)c1 (stereo not drawn)
inactive: [1] | [2] | [4] | [6] | [7] | [8] | [9] | [10]
active: [5] 8.33 µM

COc1ccc(C2Sc3ccccc3N(CCN(C)C)C(=O)C2OC(C)=O)cc1 (stereo not drawn)
active: [2] 18.7 µM
inactive: [1] | [3] | [4] | [5] | [6] | [7] | [8] | [10]

COc1cc2ncnc(-n3nc(-c4ccccn4)nc3N)c2cc1OC
inactive and 10 µM (active): [6]
inactive: [1] | [11] | [7] | [8]
active: [3] 18.7 µM | [5] 18.7 µM | [9] 18.7 µM | [10] 14.8 µM

O=c1cc(-c2ccc(O)cc2)oc2cc(O)cc(O)c12
active: [2] 18.7 µM | [3] 20.9 µM | [4] 23.5 µM | [9] 14.8 µM | [10] 1.32 µM
not listed: [5] | [11] | [16]
inactive: all other assays above

CCOC1OC(=O)C[C@H]1NC(=O)[C@@H]1CCCN1C(=O)[C@@H](NC(=O)c1ccc(N)c(Cl)c1)C(C)(C)C (stereo partly drawn)
inactive: [1] | [2] | [3] | [4] | [5] | [11] | [6] | [7] | [8]
active: [10] 1.87 µM
